The values that follow are results of earlier work, collected in PubChem BioAssay AID977611.

The term Kd denotes the equilibrium constant for the complex coming apart.

Structures can show the parent of a compound that is named as a salt. The whole screen tested about 3,900 compounds, of which about 3,900 (100%) were called active. Cut-off not given; nearly all actives show Kd up to about 4200 µM. So high a share suggests a set chosen from earlier hits. This is one part of the list. Numbered stars: 1 amine (or outer) side, 2 acyl side, 3 side chain; on linkers, the order of the positions; unused ones are H or OH. Starred links: 1 amine or outer side, 2 acyl side, 3 side chain; linkers in the order of their positions; H or OH if unused. Where a SMILES comes first, the peptide text is derived from it. Non-standard residues stand in square brackets, D forms with d. Square brackets hold non-standard residues; d marks the D form. Residues, ends and D or L forms follow the SMILES beside them. Peptide text beside a SMILES is read from it. [ ]: non-standard residue; d: D form. * marks the point of attachment. X1 = O=C([C@H](Cc1ccc(O[P+](O)(O)O)cc1)N[*:1])[*:2]; Lys(Me3) = C[N+](C)(C)CCCC[C@H](N)C(=O)O; Orn(CH(NH2)2) = NC(N)NCCC[C@H](N)C(=O)O; Tfa = O=C(C(F)(F)F)*

This data set in a line: PubChem AID 977611. Conditions: PDB protein-ligand complexes, literature Kd.

As to `CNC(=O)C[C@@H]1NC(=O)c2csc(n2)-c2ccc(-c3nc(N(CCCCC(=O)O)C(=O)OC4CCC(C(=O)O)CC4)cs3)nc2-c2csc(n2)-c2csc(n2)[C@H]([C@@H](O)c2ccccc2)NC(=O)CNC(=O)c2nc(sc2COC)[C@H](C(C)C)NC(=O)c2nc1sc2C` (some centres not stated), for the setting “protein: E. coli K-12 Elongation factor Tu 1, PDB entry 3u2q”, the Kd was 0.006 µM (active).
Regarding `NCc1csc2ccc(Br)cc12`, where the note is “protein: CATIONIC TRYPSIN, PDB entry 4abf”, the Kd was 24 µM (active).
Consider `NCc1csc2ccccc12`, for which, under “protein: CATIONIC TRYPSIN, PDB entry 4abb”, the equilibrium dissociation constant (Kd) was 31 µM (active).
As to `CO[C@H]1O[C@H](CNS(=O)(=O)c2c(C)cc(C)cc2C)[C@@H](O)[C@H](O)[C@@H]1O`, the Kd (protein: FUCOSE-BINDING LECTIN PA-IIL, PDB entry 3zdv) was 3.3 µM (active).
Turning to `NC(=O)C[C@H](NC(=O)CNC(=O)CNC(=O)[C@H](CCCNC(N)N)NC(=O)CNC(=O)CNC(=O)CNC(=O)CNC(=O)[C@@H](N)CO)C(=O)NCC(=O)NCC(=O)NCC(=O)NCC(=O)NCC(=O)NCC(=O)O` (H-SGGGG[Orn(CH(NH2)2)]GGNGGGGGG-OH), the Kd (protein: Outer membrane porin 1a (Ia;b;F)(OmpF), PDB entry 3o0e) was 1.8 µM (active).
H-SGRGK(Ac)G-OH: the Kd (protein: ATPase family AAA domain-containing protein 2 ATAD2A bromodomain, PDB entry 4tt2) was 22 µM (active).
On to `O=c1[nH]cnc2cc3nc(NCCN4CCCCC4)[nH]c3cc12`, for which the dissociation constant Kd (protein: Queuine tRNA-ribosyltransferase TGT, PDB entry 4q4p) was 0.407 µM (active).
With `Nc1nc2cc3nc(NCCN4CCCCC4)[nH]c3cc2c(=O)[nH]1`, the Kd (protein: Queuine tRNA-ribosyltransferase TGT, PDB entry 4q4o) is 0.0343 µM (active).
On to `O=c1[nH]cnc2cc3nc(NCCN4CCOCC4)[nH]c3cc12`, for which, where the note is “protein: Queuine tRNA-ribosyltransferase TGT, PDB entry 4q4r”, the dissociation constant Kd is 0.369 µM (active).
With `CNc1nc2cc3nc(N)[nH]c(=O)c3cc2[nH]1`, where the note is “protein: Queuine tRNA-ribosyltransferase TGT, PDB entry 4q4s”, the dissociation constant Kd was 0.112 µM (active).
As for `O=c1[nH]cnc2cc3nc(NCc4cccs4)[nH]c3cc12`, the equilibrium dissociation constant (Kd) (protein: Queuine tRNA-ribosyltransferase TGT, PDB entry 4q4q) was 1.64 µM (active).
Turning to `N#C/C(=C\c1ccncc1)C(=O)NCc1ccccc1`, for the setting “protein: RIO-type serine/threonine-protein kinase Rio1, PDB entry 4jin”, the Kd is 2.28 µM (active).
Consider `C[N+](C)(C)CCCC[C@H](N)C(=O)N[C@@H](CCC(N)=O)C(=O)O` (H-[Lys(Me3)]-Gln-OH), for which the Kd (protein: Polycomb protein EED, PDB entry 3k26) is 400 µM (active).
With `C[C@@H](O)[C@H](N)C(=O)N[C@@H](CCCC[N+](C)(C)C)C(=O)N[C@@H](CCC(N)=O)C(=O)O` (H-Thr-[Lys(Me3)]-Gln-OH), the Kd (protein: Os05g0196500 protein, PDB entry 4igq) is 30.1 µM (active).
In the case of H-IGTDKELSDLLDFSAMFS-OH, the Kd (protein: eTAFH domain of AML1-ETO, PDB entry 2knh) was 7 µM (active).
Take `CSCC[C@H](NC(=O)[C@H](CC(C)C)NC(=O)CNC(=O)[C@@H](NC(=O)[C@H](CC(N)=O)NC(=O)[C@H](CCC(=O)O)NC(=O)[C@H](Cc1ccc(O[P+](O)(O)O)cc1)NC(=O)[C@@H](N)C(C)C)C(C)C)C(=O)O` (H-V[X1]ENVGLM-OH): the Kd (protein: Grb2 SH2 domain, pY-Clamp Ptpn11_pY580, PDB entry 4jmg) was 0.0015 µM (active).
With `CC[C@H](C)[C@H](NC(=O)[C@H](CC(=O)O)NC(=O)[C@H](Cc1ccccc1)NC(=O)[C@H](CC(C)C)NC(=O)[C@H](CC(=O)O)NC(=O)CNC(=O)[C@@H](NC(=O)[C@@H](NC(=O)[C@H](CCCCN)NC(=O)[C@H](CC(C)C)NC(=O)[C@H](CCCNC(N)N)NC(=O)[C@H](CCCNC(N)N)NC(=O)[C@H](CO)NC(=O)[C@H](CC(C)C)NC(=O)[C@H](CC(N)=O)NC(=O)[C@H](CCC(=O)O)NC(=O)[C@H](CCSC)NC(=O)[C@@H](N)[C@@H](C)O)C(C)C)[C@@H](C)O)C(=O)N[C@@H](CCSC)C(=O)O` (H-TMENLS[Orn(CH(NH2)2)][Orn(CH(NH2)2)]LKVTGDLFDIM-OH), the Kd (protein: M11, the BCL-2 Homolog of Murine Gamma-herpesvirus 68, PDB entry 3bl2) is 1.58 µM (active).
Consider H-TFKEVANAVKISASLM-OH, for which the Kd (protein: Calmodulin, PDB entry 2mg5) was 0.7 µM (active).
In the case of `O=C(O)C1(O)C[C@@H](O)C(O)[C@H](O)C1` (some centres not stated), the Kd was 230 µM (active) (protein: 3-dehydroquinate dehydratase (K170M mutation), PDB entry 4iuo) and 230 µM (active) (protein: 3-dehydroquinate dehydratase, PDB entry 4gui).
On to `OC[C@H]1O[C@@H](Oc2ccc3c(c2)Oc2cc(O)ccc2N3)[C@H](O)[C@@H](O)[C@H]1O`, for which the Kd (protein: PA-I galactophilic lectin, PDB entry 4lk7) was 9.1 µM (active).
As for `CC(C)(C)OC(=O)N1CC(NC2NC(=O)c3cccnc3N2)C1` (configuration not stated), the Kd (protein: PLASMINOGEN ACTIVATOR INHIBITOR 1, PDB entry 4aqh) was 0.29 µM (active).
Consider `Cc1nn(C)c2sc(C(=O)O)cc12`, for which, for the setting “protein: Pantothenate synthetase (T2A, E77G mutation), PDB entry 4fzj”, the Kd is 700 µM (active).
Turning to `CC(C)[C@H](NC(=O)[C@H](C)NC(=O)[C@@H](N)CCCNC(N)N)C(=O)N[C@@H](CCC(=O)O)C(=O)N[C@@H](CC(N)=O)C(=O)N[C@@H](CCC(N)=O)C(=O)N[C@@H](Cc1ccc(O[P+](O)(O)O)cc1)C(=O)N[C@@H](CO)C(=O)N[C@@H](Cc1ccccc1)C(=O)O` (H-[Orn(CH(NH2)2)]AVENQ[X1]SF-OH), under “protein: CBL E3 ubiquitin protein ligase, PDB entry 1yvh”, the Kd was 0.043 µM (active).
Take `CC(C)[C@H](NC(=O)[C@@H](NC(=O)[C@@H](NC(=O)[C@H](CO)NC(=O)[C@H](Cc1ccc(O[P+](O)(O)O)cc1)NC(=O)[C@H](CCC(=O)O)NC(=O)[C@@H](NC(=O)[C@@H](NC(=O)[C@@H](N)CO)[C@@H](C)O)C(C)C)[C@@H](C)O)C(C)C)C(=O)N[C@@H](Cc1cnc[nH]1)C(=O)N[C@@H](CO)C(=O)O` (H-STVE[X1]STVVHS-OH): the Kd (protein: Suppressor of cytokine signaling 3(SOCS3), PDB entry 2hmh) is 0.07 µM (active).
On to `CC(C)[C@H](NC(=O)[C@H](CO)NC(=O)[C@H](CCC(=O)O)NC(=O)[C@@H](N)CC(N)=O)C(=O)N[C@@H](CC(=O)O)C(=O)N[C@@H](Cc1ccc(O[P+](O)(O)O)cc1)C(=O)N[C@@H](CCCNC(N)N)C(=O)N[C@@H](C)C(=O)O` (H-NESVD[X1][Orn(CH(NH2)2)]A-OH), for which the Kd (protein: E3 ubiquitin-protein ligase CBL, PDB entry 3bux) is 2.36 µM (active).
Consider `CC(C)C[C@H](NC(=O)[C@H](CC(C)C)NC(=O)[C@H](CCCCN)NC(=O)[C@H](CCCNC(N)N)NC(=O)[C@H](C)NC(=O)[C@@H]1CCCN1C(=O)[C@H](CC(=O)O)NC(=O)[C@H](Cc1ccc(O)cc1)NC(=O)[C@H](C)N)C(=O)O` (H-AYDPA[Orn(CH(NH2)2)]KLL-OH), for which, for the setting “protein: ALIX Bro1-V domains (KK268, 269YY mutant), PDB entry 2xs8”, the Kd is 24.5 µM (active).
In the case of H-ADLIAYFKAATKF-OH, the Kd (protein: T cell receptor (TCR), PDB entry 1r5w) was 2.9 µM (active).
Regarding H-AASFIDAKKMP-OH, the dissociation constant (Kd) (protein: coatomer alpha subunit, PDB entry 4j8g) is 64.5 µM (active).
H-AAIFYLAG-OH: the Kd (protein: HIV-1 protease, PDB entry 2nxd) was 2.2 µM (active).
As for H-ADLIAYPKAATKF-OH, the Kd (protein: T cell receptor (TCR), PDB entry 1r5v) was 33 µM (active).
On to H-TIYNTTLKY-NH2, for which the dissociation constant (Kd) (protein: anti-human cytomegalovirus antibody 8f9, PDB entry 3eyf) was 0.094 µM (active).
As for `CC[C@H](C)[C@H](NC(=O)[C@H](Cc1c[nH]c2ccccc12)NC(=O)[C@H](CCC(=O)O)NC(=O)[C@H](CC(N)=O)NC(=O)[C@@H](N)CO)C(=O)N[C@@H](CCC(N)=O)C(=O)N1CCC[C@H]1C(=O)N[C@@H](CCCNC(N)N)C(=O)N[C@@H](CC(C)C)C(=O)N1CCC[C@H]1C(=O)N[C@H](C=O)CCC(N)=O` (H-SNEWIQP[Orn(CH(NH2)2)]LPQ-aldehyde), the Kd (protein: Ephrin type-B receptor 2, PDB entry 2qbx) was 6 µM (active).
`CC[C@H](C)[C@H](NC(=O)[C@@H](NC(=O)[C@H](CO)NC(=O)[C@@H](NC(=O)[C@H](CCCCNC(C)=O)NC(=O)[C@H](Cc1c[nH]c2ccccc12)NC(=O)[C@H](CCCN=C(N)N)NC(=O)[C@H](CO)NC(=O)[C@H](CC(N)=O)NC(=O)[C@H](C)N)[C@@H](C)O)[C@@H](C)CC)C(=O)O`: for the setting “protein: Golgi-associated PDZ and coiled-coil motif-containing protein CAL PDZ (CALP) domain, PDB entry 4nmq”, the Kd is 32.3 µM (active).
As for `CC[C@H](C)[C@H](NC(=O)[C@H](CCCCNC(=O)C(F)(F)F)NC(=O)[C@H](CO)NC(=O)[C@@H](NC(=O)[C@@H]1CCCN1C(=O)[C@H](Cc1c[nH]c2ccccc12)NC(=O)[C@@H](N)CCCN=C(N)N)[C@@H](C)O)C(=O)O` (H-RWPTSK(Tfa)I-OH), the Kd (protein: Golgi-associated PDZ and coiled-coil motif-containing protein CAL PDZ (CALP) domain, PDB entry 4nmt) was 14.1 µM (active).
For the molecule `CC[C@H](C)[C@H](NC(=O)[C@@H](NC(=O)[C@H](CO)NC(=O)[C@@H](NC(=O)[C@@H]1CCCN1C(=O)[C@H](CCCCNC(C)=O)NC(=O)[C@H](CCCN=C(N)N)NC(=O)[C@H](CO)NC(=O)[C@H](CC(N)=O)NC(=O)[C@H](C)N)[C@@H](C)O)[C@@H](C)CC)C(=O)O`, the Kd (protein: Golgi-associated PDZ and coiled-coil motif-containing protein CAL PDZ (CALP) domain, PDB entry 4nmr) was 298 µM (active).
Regarding H-RWPTSK(Ac)I-OH, the Kd (protein: Golgi-associated PDZ and coiled-coil motif-containing protein CAL PDZ (CALP) domain, PDB entry 4nmo) was 14.9 µM (active).
For `CC[C@H](C)[C@H](NC(=O)[C@@H](NC(=O)[C@H](CO)NC(=O)[C@@H](NC(=O)[C@@H]1CCCN1C(=O)[C@H](Cc1c[nH]c2ccccc12)NC(=O)[C@H](CCCNC(N)N)NC(=O)[C@H](CO)NC(=O)[C@H](CC(N)=O)NC(=O)[C@H](C)N)[C@@H](C)O)[C@@H](C)CC)C(=O)O`, the Kd (protein: Golgi-associated PDZ and coiled-coil motif-containing protein, PDB entry 4e34) was 0.97 µM (active).
For the molecule `C[C@@H](O)[C@@H](C=O)[C@H]1CC(S)=C(C(=O)O)N1`, the dissociation constant (Kd) (protein: Probable L,D-transpeptidase LdtA, PDB entry 4jmx) was 0.0621 µM (active).
On to `CC1=C(/C=C/C(C)=C/C=C/C(C)=C/CO)C(C)(C)CCC1`, for which the Kd (protein: bovine beta-lactoglobulin, PDB entry 1gx8) was 0.43 µM (active).
As for `C/C=C(C)/C=C/C=C(C)/C=C/C1=C(C)CCCC1(C)C`, the Kd (protein: Cellular retinoic acid-binding protein 2 (R111K, R132L, Y134F, T54V, R59W mutation), PDB entry 4i9s) is 0.162 µM (active) and the Kd (protein: Cellular retinoic acid-binding protein 2 (R111K, R132L, Y134F, T54V, R59W, A32W mutation), PDB entry 4i9r) was 0.112 µM (active).
